# Data as given in PubChem BioAssay (NCI).
# Where “and” joins values, the source holds several entries; their conditions need not be identical. Equal values may be shown once. This is part of a sample that, as a whole, favours compounds with a hit. Of some 83,000 tested, about 20% had one in any assay.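 Assay: single dose, 48 h. Readout: percent growth (0 = no net growth; negative = cell death). Active: <10.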 Calls of active or inactive are those of the source.
# Tested on: MDA-MB-468 breast
# Experiment: NCI-60 one-dose screen, 48 h (100 = growth as untreated, 0 = no growth, -100 = all killed)
# Conditions: 10 µM unless noted
row,SMILES,growth
1,Brc1ccc(Oc2ccc(Nc3ncnc4onc(-c5ccccc5)c34)cc2)cc1,103% (inactive)
2,COc1cc([C@@H]2c3cc4c(cc3[C@H](OC3OC5COC(c6ccccc6)OC5C(O)C3O)[C@H]3COC(=O)[C@H]23)OCO4)cc(OC)c1OC (stereo not given in full),17.5% (inactive)
3,COC(C(=O)[C@@H](O)[C@@H](C)O)[C@@H]1Cc2cc3cc(O[C@H]4C[C@@H](O[C@H]5C[C@@H](O)[C@H](O)C(C)O5)[C@H](O)C(C)O4)cc(O)c3c(O)c2C(=O)[C@H]1O[C@H]1C[C@@H](O[C@H]2C[C@@H](O[C@H]3C[C@@H](OC)[C@H](O)C(C)O3)[C@@H](O)C(C)O2)[C@H](O)C(C)O1 (stereo not given in full),59.3% (inactive)
4,CN(C)CCCNc1nc(-c2cccc(C(Cl)(Cl)Cl)c2)nc(C(Cl)(Cl)Cl)n1,114% (inactive)
5,COc1ccccc1/C=C/C(=O)/C=C/c1ccccc1OC,-61.8% (active) and -11.8% (active)
6,CS(=O)(=O)c1ccc(C(=O)Nc2ccc(Cl)c(-c3ccccn3)c2)c(Cl)c1,3.59% (active)
7,CN(C)c1cc(NN=C(c2ccc(O)cc2)c2ccc(O)cc2)c([N+](=O)[O-])cc1[N+](=O)[O-],102% (inactive)
8,COc1cc(C2CC(c3ccc(Cl)cc3)=NN2C=O)ccc1Oc1ccnc2cc(Cl)ccc12 (stereo not given),39.7% (inactive)
9,O=C1C=C(Nc2ccccc2)c2ncccc2C1=O,-61.3% (active)
10,O=S(=O)(Nc1ccc(F)cc1F)c1ccc(-c2cnc(C3CC3)o2)cc1,2.58% (active)
11,COc1ccc(O)c(N=Nc2nccs2)c1,17.5% (inactive)
12,C=C(C)[C@@H]1CC[C@]2(C(=O)O)CC[C@]3(C)[C@H](CC[C@@H]4[C@@]5(C)CCC(NC(=O)c6cccc(OC(C)=O)c6OC(C)=O)C(C)(C)[C@@H]5CC[C@]43C)[C@@H]12 (stereo not given in full),-5.31% (active)
13,C[C@H]1[C@H]2[C@H]3CC[C@@H]4[C@@]5(C)CC[C@H](O)C(C)(C)[C@@H]5CC[C@@]4(C)[C@]3(C)CC[C@]23CO[C@]1(C)[C@@H](C(=O)/C=C\c1ccco1)C3,19.3% (inactive)
14,CN1CCN(Cc2ccc(NC(=O)c3cncc(C#Cc4cnc(N)c5ccc(F)cc45)c3)cc2C(F)(F)F)CC1,-34.4% (active)
15,CC(O)COc1ccc(-c2ccccc2)cc1 (stereo not given),102% (inactive)
16,Cc1cc(S(=O)(=O)/N=C(\N)n2nc(C)c(C)c2C)c(SCc2ccccc2)cc1Cl,66% (inactive)
17,CCN1C(=O)N(CC)C2Nn3c(s/c(=C4\C(=O)N(C5CCCC5)c5ccccc54)c3=O)=NC21 (stereo not given),11% (inactive)
18,CC/C(=N\Nc1nc2ccccc2n1C)c1ccccn1,-14.5% (active)
19,Fc1ccc(-c2nc(C(Cl)Cl)nc3cc(-c4ccccc4)nn23)cc1,-52.7% (active)
20,CC(=O)Nc1ccc(NC(=O)Nc2cccc(-c3nc(-c4ccc(NC(=O)c5cccs5)cc4Cl)no3)c2)cc1C(F)(F)F,-77.7% (active)

row,SMILES,growth
1,CCN(CC)CCCC(C)Nc1c2ccc(Cl)cc2nc2ccc(OC)cc12 (stereo not given),-63.3% (active)
2,COc1cc(C(=O)/C=C/c2c(-c3ccc(F)cc3)nc3sccn23)cc(OC)c1OC,12.8% (inactive)
3,Clc1ccc(C2CC(c3cccc(Nc4ccncc4)c3)=NN2c2cc(Cl)cc(Cl)c2)cc1 (stereo not given),84.9% (inactive)
4,O=C(Nc1ccc(Oc2cccc(F)c2)c(Cl)c1)c1cccnc1,-9.22% (active)
5,CC1=CCC(OC(=O)C(C)(O)CCC(O)(C(=O)OC2(C)C=CC(O)(C(C)C)CC2)C(C)C)(C(C)C)CC1 (stereo not given),107% (inactive)
6,N#CC1c2ccccc2C=CN1C(=O)c1ccccc1 (stereo not given),108% (inactive) and 96.5% (inactive)
7,CCCCNc1cc(C(=O)O)cc(S(N)(=O)=O)c1Oc1ccccc1,94.1% (inactive)
8,CC(=O)Oc1ccc(/C(=C(\C)c2ccc(Cl)cc2)c2ccc(OCCN3CCCCC3)cc2)cc1,-25% (active)
9,COc1ccc(OC)c(/C=N/Nc2ncnc3c2c(C)nn3C)c1,106% (inactive)
10,CCN1C(=O)N(CC)C2Nn3c(s/c(=C\c4cccc([N+](=O)[O-])c4)c3=O)=NC21 (stereo not given),28.8% (inactive)
11,N=C(N)c1ccc(-c2ccc(-c3ccc4ccccc4c3)s2)cc1,101% (inactive)
12,Cc1ccc(NC(=O)Nc2ccc(-c3cccnc3)cc2N2CCC(CO)CC2)cc1,-16.6% (active)
13,COc1ccc(-c2c(C)nn3c(NCCN4CCOCC4)cc(C)nc23)cc1OC,96.3% (inactive)
14,Cc1ncc(C(=O)Nc2ccc(CN3CCN(C)CC3)c(C(F)(F)F)c2)cc1C#Cc1cnc(N)c2ccncc12,-36.7% (active)
15,O=P(O)(O)OCC(O)CO (stereo not given),100% (inactive)
16,Cc1ccn2c(-c3csc(Nc4cccc(O)c4)n3)c(C)nc2c1,-33.1% (active)
17,Cc1ccc(C)c2c1sc1nc3nc4sc5ccccc5n4c(=N)c3c(=O)n12,88.7% (inactive)
18,CCCCCCCC/C=C\CCCCCCCCOc1ccccc1CC(=O)NCC[N+]1(C)CCCC1,40.3% (inactive)
19,C[C@]12CC[C@@H]3c4cc(OC(F)F)c(OS(N)(=O)=O)cc4CC[C@H]3[C@@H]1CC[C@@H]2O,-24.2% (active)
20,CCN(CC)CCCC(C)Nc1cnc(C(=O)Nc2ccc(Cl)c3cccnc23)cn1 (stereo not given),-28% (active)
